Rows were chosen to be rich in hits. Some 4% of all compounds tested hit in one or more screens of this group.
Bead autofluor: flagged as autofluorescent in microsphere protease counterscreen; compound autofluorescence counterscreen, microsphere flow cytometry; stronger effect = higher value; fluorescence intensity (concentration not given with the values); 360,000 tested, 3.1% active; AID 624483; in the data active means fluorescence intensity above about 16000; inconclusive means no clear call, values can overlap the other calls
BoNT F protease: BoNT/F light chain protease inhibitors, primary screen, biochemical, flow cytometry, MLPCN library; Multiplex microsphere protease cleavage assay; AID 588497, 2011; 360,000 tested, 0.22% active; Botulinum neurotoxin type F light chain protease (Clostridium botulinum); inhibition, % at 10 µM; in the data active means inhibition above about 35%, passing the limit was not always enough; inconclusive means no clear call, values can overlap the other calls; further: plate controls were buffer without enzyme for full effect and enzyme alone for no effect
DUSP3 inh: VHR1 phosphatase inhibitors, primary screen, biochemical, absorbance, uHTS; Dual specificity protein phosphatase 3 (Homo sapiens), P51452; recombinant VHR phosphatase, pNPP absorbance; inhibition, % at 13.3 µM; 290,000 tested, 0.52% active; AID 1654, 2009; in the data active means inhibition above about 50%
Target sequence (P51452 whole entry, looked up): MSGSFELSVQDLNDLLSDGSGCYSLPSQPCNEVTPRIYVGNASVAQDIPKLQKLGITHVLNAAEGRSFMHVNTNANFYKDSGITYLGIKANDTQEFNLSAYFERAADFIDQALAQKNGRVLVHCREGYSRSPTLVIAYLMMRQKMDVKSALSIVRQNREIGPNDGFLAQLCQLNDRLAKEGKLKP
BoNT A protease: BoNT/A light chain protease inhibitors, primary screen, biochemical, flow cytometry, MLPCN library | Botulinum neurotoxin type A light chain protease (Clostridium botulinum A str. ATCC 3502) | multiplex microsphere protease substrate cleavage | inhibition, % at 10 µM | 360,000 tested, 0.17% active | AID 588499, 2011; further: plate controls were buffer without enzyme for full effect and enzyme alone for no effect
MazEF act: activators of E. coli MazEF toxin-antitoxin RNase, primary screen, biochemical, fluorescence, uHTS; Endoribonuclease toxin MazF (Escherichia coli (strain K12)), P0AE70; FAM/BHQ RNA-DNA oligo cleavage fluorescence, 5 h; activation, % at 20 µM; 350,000 tested, 0.32% active; AID 504720, 2011; in the data active means activation above about 50%
Target sequence (P0AE70 whole entry, looked up): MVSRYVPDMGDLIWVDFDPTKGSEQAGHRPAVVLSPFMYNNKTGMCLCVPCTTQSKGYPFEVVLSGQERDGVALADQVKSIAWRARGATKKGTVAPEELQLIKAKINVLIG
Anthrax LF prot: Bacillus anthracis LF protease inhibitors, primary screen, biochemical, multiplex microsphere, MLPCN library; Lethal factor (Bacillus anthracis), P15917; multiplex microsphere protease cleavage assay; inhibition, % at 10 µM; 360,000 tested, 0.12% active; AID 588501, 2011; further: plate controls were buffer without enzyme for full effect and enzyme alone for no effect
Starred values were filed as active, the others as inactive; ? = inconclusive; / = not tested or not shown. Unless noted, no stated cut-off is given here; in the data, active means inhibition above about 30%; inconclusive means no clear call, values can overlap the other calls; inactive means below that.

SMILES	Bead autofluor	BoNT F protease	DUSP3 inh	BoNT A protease	MazEF act	Anthrax LF prot
O=S1CCCSC1c1cccnc1 (stereo not given)	21912*	-1.1	2.4	1.6	0.1	-5.1
c1ccc(-c2nnc(CN3CCC4(CC3)OCCO4)o2)cc1	5624	-0.4	-5.1	-0.5	5.4	-5.9
Nc1c(S(=O)(=O)c2ccccc2)c2nc3ccccc3nc2n1/N=C/c1ccco1	19798*	-1.0	20.8	?	10.6	-0.2
Cc1cc(C(=O)N/N=C/c2ccc(Cl)c([N+](=O)[O-])c2)c(C)n1-c1ccc(F)cc1	2519	-5.8	-3.8	-0.3	12.7	-2.3
O=c1sc(N2CCN(c3ccc(F)cc3)CC2)nc2ccsc12	5931	-2.9	0.4	-0.2	33.8	-4.2
COc1ccc2c3c(cccc13)C(=O)N(O)C2=O	2053	4.6	-11.2	0.7	5.7	0.3
CC1(C)CC(=O)C([N+](=O)[O-])=C(NCCCO)C1	2434	-8.4	10.2	-0.1	-2.5	-1.4
O=[N+]([O-])c1cccc(OCc2cn3cccnc3n2)c1	3183	-9.6	52.7*	-0.6	-31.5	1.9
Cc1ccc(OCC(=O)Nc2ccc3oc(=O)ccc3c2)c(C)c1	4045	-37.9	7.4	-4.0	11.7	-3.7
CCOc1ccc(NC(=O)CN(C)C(=O)CN2C(=O)NC3(CCCC3)C2=O)cc1OCC	6247	4.5	/	1.9	2.9	-3.1
O=C(NCC(c1ccco1)N1CCc2ccccc21)C(=O)Nc1ccccc1 (stereo not given)	/	/	/	/	-2.3	/
Cc1ccc2c(c1)N(CCC(=O)NCC1COc3ccccc3O1)C(=O)CO2 (stereo not given)	21396*	3.3	-14.8	1.1	-1.1	-6.0
COCc1cc(C)nc(OCC(=O)N/N=C/c2cc(C)n(-c3c(C)cccc3C)c2C)c1C#N	3051	8.8	-29.5	-0.2	3.3	4.6
Cc1ccc(NC(=O)CSc2nc(NS(=O)(=O)c3ccc(C)cc3)cc(=O)[nH]2)cc1	19078*	3.7	-33.1	?	-0.8	-1.5
Cc1ccc(S(=O)(=O)N(C)S(=O)(=O)c2ccc(C#N)cc2)cc1	/	/	52.9*	/	/	/
Cn1c(N)c(C(=O)COC(=O)/C=C/c2ccc(F)cc2)c(=O)n(C)c1=O	3236	-1.1	/	0.4	3.2	2.7
O=C(CSCCO)Nc1cccc2ccccc12	22778*	-4.5	6.5	?	1.7	-3.3
Cc1ccccc1NC(=O)CSc1nc(N2CCCCC2)nc(N2CCCCC2)n1	22832*	-3.9	47.0	?	-6.0	-3.4
COc1cccc(OCC(O)CN2CCc3ccccc3C2)c1 (stereo not given)	4657	3.2	-11.5	0.7	0.2	-1.0
COc1ccc(N2CCN(c3oc(-c4ccccc4OC)nc3C#N)CC2)cc1	21565*	-5.3	27.1	-3.4	4.0	-4.4
Cc1cccc(C)c1NC(=O)CN(C)C(=O)CC1Sc2ccccc2NC1=O (stereo not given)	?	?	/	-1.5	-1.1	-8.7
O=C(CCNS(=O)(=O)c1cccc2nsnc12)N1CC(=O)N(CCc2ccccc2)C(=O)C1	21566*	-6.8	18.6	?	-3.0	-2.7
COc1ccc(C(=O)NNC(=O)CSc2nnc(COc3ccccc3)n2C)cc1	16210*	-1.7	-1.8	0.3	3.5	-6.6
Cc1ccccc1N1CCN(c2ncnc3scc(-c4cccs4)c23)CC1	21408*	-0.2	20.2	1.7	6.9	-9.7
CCCOc1nc(SCCC)nc2c1cnn2-c1ccccc1	4501	?	53.0*	0.4	-7.8	-11.8
SMILES	Bead autofluor	BoNT F protease	DUSP3 inh	BoNT A protease	MazEF act	Anthrax LF prot
Cc1ccc(NC(=O)c2csc(-c3ccccc3)c2C)cc1	23926*	0.2	24.5	-0.3	-1.8	2.0
Cc1ccc(CNC(=O)CSc2c3c(nc4ccc(Cl)cc24)CCCC3)o1	4197	31.4	16.1	2.2	10.2	1.5
O=C(COc1ccc(S(=O)(=O)N2CCCCC2)cc1)NCc1cccnc1	22072*	4.2	28.6	2.4	2.5	-1.5
O=C(Cc1c(Cl)cccc1Cl)NCCc1ccc(Cl)cc1	9129	-10.3	14.1	-0.9	-1.2	-1.0
CCCCN(C)CCNC(=O)c1c[nH]c2ccc(S(=O)(=O)N(CC)CC)cc2c1=O	20963*	5.8	3.6	3.5	1.9	1.3
COc1ccc(N2C(=O)CC(N3CCN(c4ccc(Cl)cc4)CC3)C2=O)cc1 (stereo not given)	3480	22.8	9.8	-0.5	9.3	-9.0
CCC1(C)NC(C(=O)O)Cc2c1[nH]c1ccccc21 (stereo not given)	4134	4.9	59.7*	-5.3	3.4	-15.9
Cc1ccc(CNC(=O)c2ccc(Br)o2)cc1	5929	2.9	-8.3	0.1	4.9	-6.1
Nc1nc(SCC(=O)c2ccc(F)cc2)n[nH]1	2554	1.8	13.2	0.8	0.4	0.6
CCn1c(=O)cc(OCC(=O)NC2CCCCC2)c2ccccc21	16641*	-3.1	9.4	-1.5	3.1	-0.4
COc1ccccc1CNC(=O)C(=O)c1cn(CC(=O)N2CCCC2)c2ccccc12	4527	-2.9	52.2*	-0.6	1.0	-2.6
O=C(OCCN=C1NS(=O)(=O)c2ccccc21)c1ccncc1	10489	0.4	26.9	0.6	-5.5	-0.2
CCN(CC)C(=O)CSc1nnc(COc2ccc(OC)cc2)n1N	3228	5.6	15.1	-0.6	6.3	-6.5
COc1ccc2ccccc2c1/C=N/NC(=O)c1cccc(Br)c1	2465	0.0	1.7	-0.3	2.2	-2.4
CC(C)(C)NC(=O)CN(Cc1cccs1)C(=O)C1COc2ccccc2O1 (stereo not given)	23568*	-1.3	21.9	-0.7	1.2	0.1
O=C(NCC1CCCCC1)c1ccco1	22013*	-4.4	-14.8	?	2.0	0.5
O=C(NC1CCCCC1)C1CCN(c2ncccn2)CC1	4664	1.1	10.2	-0.8	9.0	-1.2
Cc1ccc(Nc2c3c(nc4ncnn24)CCC3)cc1	23876*	-1.5	16.6	-0.9	3.1	0.1
NC(=O)NOCc1c(Cl)cccc1Cl	4080	-6.8	13.0	0.0	6.4	3.0
O=C(NC(=S)NCC1CCCO1)c1ccccc1Br (stereo not given)	1927	-3.9	-6.7	0.0	-0.7	2.1
O=C(O)CC(Cc1ccc(Cl)cc1)C(=O)Nc1cc(Cl)ccc1Cl (stereo not given)	4169	?	8.1	-2.3	5.2	4.7
Cc1ccsc1CNn1cnnc1SCc1ccc(Cl)cc1	23748*	-7.3	17.8	-3.5	-2.6	0.1
Nc1c(N2CCCC2)cc(Cl)c2nonc12	9434	-47.2	55.6*	0.0	6.7	-40.2

From PubChem BioAssay
